NPC1 promoter act: NPC1 promoter activation. actives 2.4% (n = 320,000). AID 485313. Huh7 NPC1 promoter luciferase reporter, 24 h. Potency, µM (highest dose often 9.22 µM), inactives show top-dose activation, actives largely listed as activators; note: % of control where 0% means no effect; nearly all actives have a fitted effect of over 60% in size
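Huh7 cells stably carrying NPC1 promoter–luciferase, plated in Opti-MEM with 10% FBS for 2 h, were exposed to compound in DMSO for 24 h at 37 °C; luciferase reagent was added for 10 min and luminescence read.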
Rab9 promoter act: activators of Rab9 promoter. Huh7 Rab9 promoter-luciferase reporter, luminescence, 24 h. Potency, µM (titrated, usually from 9.22 µM), inactives show at the highest dose activation, negative = inhibition, usual class: activators. actives 2.8% (n = 320,000); note: % of control where 0% means no effect; nearly all actives have a fitted effect of over 60% in size
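Stable Rab9-luc Huh7, 1500 cells/well, 2 h settle; cmpd in DMSO, 24 h, 37 °C/5% CO2; luciferase reagent 10 min RT; luminescence.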
ELG1 genotox: induces genotoxicity in HEK293T cells with luciferase-tagged ELG1 | Potency, µM (top dose mostly 46 µM), inactives show at the top dose activity change, positive = activation, actives largely listed as activators | HEK293T ELG1-luciferase reporter, luminescence, 16 h | actives 1.3% (n = 330,000) | AID 504466; note: % of control where 0% means no effect; nearly all actives have a fitted effect of over 60% in size
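HEK293T cells expressing luciferase-tagged ELG1 were exposed to compound or DMSO vehicle for 16 hr at 37 °C and 5% CO2. Luciferase activity was then measured with ONE-Glo after 30 min at room temperature.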
FLuc counter: counter-screen for miR-21 project: firefly luciferase inhibitors or activators. P08659. purified FLuc, Km substrates, luminescence inhibition. Potency, µM (top dose mostly 57.5 µM), for the others: at the top dose activity change, negative = inhibition, usual class: inhibitors. actives 6.9% (n = 360,000). AID 588342;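 note: plate controls were vehicle for no effect and reference inhibitor for full effect; nearly all actives have a fitted effect of over 55% in size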
Target sequence (P08659 whole entry, looked up): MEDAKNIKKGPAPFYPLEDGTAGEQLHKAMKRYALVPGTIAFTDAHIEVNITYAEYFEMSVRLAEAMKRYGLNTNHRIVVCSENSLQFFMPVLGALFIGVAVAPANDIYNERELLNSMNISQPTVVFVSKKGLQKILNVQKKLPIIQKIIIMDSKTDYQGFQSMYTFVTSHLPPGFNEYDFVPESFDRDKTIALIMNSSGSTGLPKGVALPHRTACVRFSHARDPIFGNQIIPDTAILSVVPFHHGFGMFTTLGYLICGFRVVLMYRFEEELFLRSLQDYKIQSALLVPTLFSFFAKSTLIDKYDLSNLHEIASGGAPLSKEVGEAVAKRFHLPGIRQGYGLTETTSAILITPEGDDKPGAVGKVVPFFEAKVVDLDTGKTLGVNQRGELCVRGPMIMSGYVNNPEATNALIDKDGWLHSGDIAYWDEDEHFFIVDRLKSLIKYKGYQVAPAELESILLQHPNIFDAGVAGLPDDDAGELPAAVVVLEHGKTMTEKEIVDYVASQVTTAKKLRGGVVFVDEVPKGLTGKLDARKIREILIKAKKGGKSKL
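Purified P. pyralis luciferase, 10 nM final, with Km-level 10 uM D-luciferin and 10 uM ATP in 50 mM Tris acetate pH 7.5, 10 mM Mg acetate, 0.01% Tween-20, 0.05% BSA; 6-point qHTS titration about 60 µM downward; luminescence read.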
ELG1 DNA repair: ELG1-dependent DNA repair inhibition; AID 504467; HEK293T ELG1-luciferase reporter, luminescence, 16 h; DNA damage induced by 5-fluorouridine; actives 2.3% (n = 330,000); Potency, µM (titrated, usually from 46.1 µM), inactives show at the highest dose activity change, negative = inhibition, most hits filed as inhibitors; note: % is set by controls: 0 for no effect and ±100 for the full control effect; nearly all actives have a fitted effect of over 55% in size
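Cells (2,000 per well) received 5-fluorouridine plus test compound or DMSO and were incubated 16 hr at 37 °C, 5% CO2. Luciferase activity was read by luminescence 30 min after ONE-Glo addition; signal suppression marked inhibition of damage-induced ELG1 function.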
SMN2 splice enh: SMN2 splice variant enhancement; HEK293 SMN2-luciferase splicing reporter, luminescence, 30-36 h; Potency, µM (doses to about 46.1 µM), for the others: at the top dose activity change, positive = activation, actives largely listed as activators; actives 2.8% (n = 210,000); AID 1458; note: % of control where 0% means no effect; nearly all actives have a fitted effect of over 55% in size
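HEK293 cells carry an SMN2 minigene-luciferase reporter in which exon 7 inclusion puts luciferase in frame. Cells were seeded at 2000 cells/well, attached for 10-12 hours, then exposed to compounds for 30-36 hours at 37C before ONE-Glo luminescence.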
Active calls of the source: *; ? = inconclusive; . = no result shown; [ ] = remark or other dose. Most compounds without a hit are left out; they make up all but 9.2% or so of the library. Calls come from the whole dose curve; as a rule, active = well fitted curve in the direction sought with a large enough effect; inconclusive = small, poorly fitted or top-dose-only effect, or another doubt; inactive = no such curve, though single readings can be large; an effect the other way counts as inactive or inconclusive. Potency is the fitted concentration of half-maximal effect.

SMILES	NPC1 promoter act	Rab9 promoter act	ELG1 genotox	FLuc counter	ELG1 DNA repair	SMN2 splice enh
COc1ccc(-c2cc(C(=O)Nc3cc(C)nn3-c3ccccc3)no2)cc1	-5%	-5%	2%	13µM*	23%	15%
CCOC(=O)c1ccc(NC(=O)Nc2ccc(F)cc2)cc1	20%	18%	10%	11µM*	?	4%
COc1ccc(OCc2cc(C(=O)NCCc3ccccc3)no2)c(Cl)c1	-20%	2%	-5%	?	-13%	.
COc1cccc(-c2nc3ccccc3c(=O)o2)c1	12%	9%	?	4.8µM*	?	-13%
CCOC(=O)c1sc(-c2ccccn2)nc1C	-2%	6%	13%	27µM*	?	17%
C#CCOc1nc(Nc2cccc([N+](=O)[O-])c2)nc(OCC#C)n1	0%	-11%	-5%	-14%	18µM*	.
FC(F)(F)c1ccccc1NC(=S)N1CCCC1	-3%	3%	2%	0%	-5%	.
Cc1cccn2c(=O)cc(COc3cccc(NC(=O)COc4ccccc4)c3)nc12	.	.	.	-19%	.	.
C/C(=N\OCc1nc2ccccc2c(=O)n1/N=C/c1cc(C)cc([N+](=O)[O-])c1O)c1ccccc1	13%	-5%	?	27µM*	?	.
COc1cc(C2/C(=C(\O)c3ccc4c(c3)CC(C)O4)C(=O)C(=O)N2CCN2CCOCC2)cc(OC)c1OC (stereo not given)	?	-2%	5%	1%	10%	.
Cc1ccccc1C(N)=O	.	.	.	.	.	-3%
Cc1oc(-c2cccc(Cl)c2)nc1CN(C)C1CCOC1 (stereo not given)	-6%	-1%	-1%	-3%	-2%	.
COc1cccc(NC(=O)Cn2c(=O)n(CCCC(=O)NCc3ccc4c(c3)OCO4)c(=O)c3ccccc32)c1	.	.	.	0%	.	-6%
CCc1ccc2c(c1)C1(NN=C(c3ccc(C)cc3)S1)C(=O)N2 (stereo not given)	-2%	-2%	?	27µM*	?	-45%
CCCCc1c(C)nc2cc(-c3ccco3)[nH]n2c1=O	?	?	?	12µM*	?	.
CCOC(=O)CSc1nnc2n(-c3ccccc3)c(=O)c3c4c(sc3n12)CC(C(C)(C)C)CC4 (stereo not given)	.	.	.	1%	.	-5%
C[C@H]1Cc2c(-c3ccccc3)nc3c(c2CO1)CN(S(=O)(=O)c1ccc(C#N)cc1)CC3	.	.	.	.	.	6%[9.22 µM]
COc1ccc(C(=O)NC(=S)N2CCN(C)CC2)cc1Br	2%	1%	0%	2%	3%	?
COc1ccccc1NC(=O)C(C)OC(=O)CCNS(=O)(=O)c1ccc(C)c(C)c1 (stereo not given)	-4%	-5%	1%	9%	-3%	.
Cc1cc(NC(=O)CCN2C(=O)/C(=C/c3ccccc3F)SC2=S)no1	-2%	1%	2%	-3%	10%	-17%
Cc1ccc2nc(SCC(=O)Nc3ccccc3N3CCOCC3)c(C#N)cc2c1	-30%	-22%	-2%	1%	4.1µM*	-11%
CC(C)(C)C(=O)Nc1ccc(N2CCN(c3ccc(C(F)(F)F)cn3)CC2)nc1	0%	-17%	2%	0%	9.2µM*	.
CN(CCCN1CCOCC1)C(=O)c1ccc2nc(Cc3cccc(Cl)c3)oc2c1	1%	1%	-2%	-3%	15µM*	.
N/C(=N\OC(=O)CCC1CCCC1)c1ccc(Cl)cc1	13%	3%	?	21µM*	?	.
CCN(CC)C(=O)Cn1cc(SCC(=O)Nc2ccccc2C)c2ccccc21	.	.	.	-8%	.	.
SMILES	NPC1 promoter act	Rab9 promoter act	ELG1 genotox	FLuc counter	ELG1 DNA repair	SMN2 splice enh
N/C(=N\c1nc2ccccc2o1)NC(=O)c1cccc(Cl)c1	15%	2%	7%	1%	14%	.
COc1ccc(C2CC2/C(C)=N/OC(=O)C2CC2)cc1 (stereo not given)	0%	14%	-3%	-7%	3%	16%
O=C(COc1cccc2cccnc12)N/N=C/c1ccccc1O	-2%	-7%	1%	-10%	8.2µM*	.
COc1ccc(CN(Cc2ccco2)c2cnc(S(C)(=O)=O)nc2C(=O)Nc2ccc(F)cc2)cc1	.	.	.	1%	.	.
O=c1oc2ccccc2c(O)c1C=NCc1ccccn1	-10%	-3%	-9%	?	18%	4%
O=C(NC12CC3CC(CC(C3)C1)C2)c1cc([N+](=O)[O-])ccc1N1CCOCC1	2%	2%	5%	1%	11%	.
Cc1cccc(NC(=O)c2nc[nH]c2C(=O)N[C@@H](CCCCNC(=O)OC(C)(C)C)C(=O)OC(C)(C)C)c1	-4%	-4%	-15%	-3%	15µM*	.
C=CCn1c(/N=C/c2ccc(N(C)C)cc2)nc2ccccc21	0%	9%	0%	0.13µM*	10%	.
CC(C)(C)OC(=O)C(Cc1ccc(OC(C)(C)C)cc1)NC(=O)CNC(=O)OCc1ccccc1 (stereo not given)	0%	-4%	-6%	4%	8.2µM*	-40%
O=C(NCCCn1ccnc1)c1cc(-c2ccncc2)nc2ccccc12	-18%	1%	0%	6%	-3%	-1%
O=C(CCc1nc2ccccc2c(=O)[nH]1)Nc1nnc(SCc2ccc(Cl)cc2)s1	-3%	-4%	6%	1%	0%	.
N#Cc1sc2nc3c(cc2c1N)CCCC3	14%	-4%	16%	13µM*	?	-9%
Nc1c(C(=O)c2ccccc2)oc2ccc([N+](=O)[O-])cc12	3.5µM*	3.5µM*	15%	?	?	.
COc1ccc(/C=C2\Sc3ccc(C(=O)NCCCN4CCCC4)cc3N(C)C2=O)cc1OC	0%	-9%	10%	-7%	5%	.
CN=Cc1nc(-c2ccccc2)oc1O	3.5µM*	2.5µM*	?	17µM*	?	11µM*
O=C(Nc1nc2c(s1)C(=O)CCC2)c1ccccc1	1.1µM*	0.71µM*	?	2.7µM*	?	1.6µM*
COc1ccc(/C=C2\SC(=O)N(CC(=O)NC3CCS(=O)(=O)C3)C2=O)cc1 (stereo not given)	-3%	0%	8%	?	?	.
O=C(/C=C/c1ccccc1)N1CCCN(C(=O)/C=C/c2ccccc2)CC1	8%	5%	3%	?	-6%	-9%
O=c1[nH]c2cc3c(cc2cc1CN(Cc1nnnn1C1CCCC1)C1CCCC1)OCCO3	-3%	-2%	8%	-16%	13µM*	3%
CCOC(=O)N1CCc2c(sc(NCc3cccc(F)c3)c2C(=O)Nc2ccc(OC)cc2OC)C1	.	.	.	15µM*	.	.
CC1CN(c2ncnc3c2cnn3-c2ccc(Cl)cc2)CC(C)O1 (stereo not given)	1.1µM*	1µM*	2.1µM*	3µM*	?	?
COc1ccc(-c2cc(=O)n(-c3ccc([N+](=O)[O-])cc3)[nH]2)cc1	-1%	-5%	1%	21µM*	?	9%
